The first experiment concerns PPARg homodimer (NR concentration 180 nM). Briefly: PBM binding z-score (relative to random genomic background probes); higher = stronger binding; sequences stand for … in GC…GCGATTGACAGCGTAGAATGAAGG
The method in brief: (§1)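 Antibodies against each partner of ligand-free nuclear receptor dimers (one per run) detected binding on custom Agilent 4×180K protein-binding microarrays after 1 h incubation. The double-stranded probes had 34-nt variable regions carrying direct-repeat seeds, single-nucleotide variants, half-site ablations and random human genomic background sequences. Binding z-scores, from regression-normalized fluorescence, use the random background probes as reference.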
With CTACCAAGGTGGACAAGGTCGTTGATTACTATTC, the PBM binding z-score came to 0.0242.
In turn, AGAGTGAGGTTAAGATCAGGGAAACAGAATACAT displayed a PBM binding z-score of 1.63.
Still for that read-out and setting: next, CCAGACAGGTGAAAGGGAACTCAGTCTGGTACGC: 0.717; CGAACTAGGTCATGGACAGTGAATCTCCGCACGC: 1.69; CGACCTAGGTCATCCAGGACAGTGAATACATTGA: 2.02.
The same measure, in the same setting: next, TAGCCTAGGTCATGCGGGCCACTATAGTGTCGGC: 1.72; ACTAGCAGGCCCAGTTTGGGTCACTCAAACAAAG: -0.457.
The same measure, in the same setting: next, TAGCCTAGGTCATTCAGGTGCCAGTATAGAAAGC: 1.13.
In turn, ATCCCTAGGTAAAGATAGTTCAGTGAATGCAAAT registered a PBM binding z-score of 0.544.
Same read-out and setting: then CAAACTAGGGCACCGGAAGGTCAAAGTCCGCATG, with 1.96; and CCCCGGAGGACAACAGGAGGTCAGAGCTGCCAGA, with 2.15; and CAAACTAGGTCAAGAGGGCAAAGTCCGCTTCCCG, with 3.42.
The same measure, in the same setting: then ATCCAAAGGTCGACGAGGTGAGTATACACCGTTT, with 1.99; and TATACAGGGTCAAACGCCAGAGTACGAATGTCGA, with 3.53; and ACTAGCAGGCCAAGTCTGGGTCACTCAAACAAAG, with 0.811.
On the same count and under the same terms, next, GCAGACAGGTGAAACGCAGGTGACTCAGGGTGGC: -0.182; ATCTGTAGGTAACCAAGTTCAGTGAATGCCGAAC: 0.414; CTTACTGGGCCATTCAGAGGTCATTGATCATATG: 2.09.
ATACCAAGGTGATCGTGAGGTCGTTCATACTAAC gave a PBM binding z-score of 1.15.
Regarding TAGCCTAGGTCATTCAGTGGCCAGTATAGAAAGC, the PBM binding z-score was 1.28.
The same measure, in the same setting: next, AGTCAAAGTTCCCTAGGTAACGTAAGATTCAGCT: -0.325; TCTTGTAGATCAAGCAGGTGAAGAAAGCCTGAGT: -0.0595.
Same read-out and setting: next, CCTAGTTGGTCAAAGTCACACACGCTATAGGTAC: 1.59.
The same measure, in the same setting: then CCTAGTTGGTCGAGGTCACACACGCTATAGGTAC, with 3.81; and GATACAGGGTCAAGGCCAGAGTTCGCGTATTGAT, with 2.3.
Take CCAACTAGGTCAAGGACAGTGAATCTCCGCACGC: the PBM binding z-score was found to be 2.38.
Turning to TCTTGTAGATCAGCATGTTAAGAAAGCTGGCCAA, the PBM binding z-score was -0.198.
The same measure, in the same setting: next, ACTTACGGGTCAACGAGGTTATAGCGCGCGTATA: 2.15; CGTCCAAGGTCAAAGATCAGTGAAGAGATGACGG: 2.98; CCTTACGGGTCGAGGTTATAGCACGGGTGGTACG: 1.53.
On the same count and under the same terms, next, GCTGACAGGTGAAACGCAGGTAACTCAGGGTGGC: -0.522.
On the same count and under the same terms, then CCTACTGGTCCACGAAAGGTCATTGATTCAGTGA, with 4.11; and CCAACTGGGGCAAGGTTACCATAACGCACAGCCA, with 0.543; and GCTGCTAGGTCAGGTTGGTCACCTAACGGGTACG, with 0.888.
In turn, CCGACTGGGGCAAAGGGTACCATACTCAGTACGA returned a PBM binding z-score of 1.03.
Still for that read-out and setting: next, ATCTCTAGGTAAGACTAAGTTCAGTGAAGAACGC: 1.48.
Same read-out and setting: then TCTATTAGTTTATTAGGGCAACCGAAACAGCGGA, with 1.44; and CCTTACGGGCCACTCCAGGTTATAGCATCGGAGT, with 0.232; and TCTTGTAGATCAAGCACGTTAAGAAAGCCTGAGT, with 0.56.

A further experiment deals with PXR:RXRa (NR concentration 270 nM, RXRa partner concentration 90 nM). The description is as above. The procedure, abridged:
as §1
With CTACCAAGGTGGACAAGGTCGTTGATTACTATTC, the PBM binding z-score was found to be 1.28.
On the same count and under the same terms, then AGAGTGAGGTTAAGATCAGGGAAACAGAATACAT, with 1.62; and CCAGACAGGTGAAAGGGAACTCAGTCTGGTACGC, with -0.0959; and CGAACTAGGTCATGGACAGTGAATCTCCGCACGC, with 1.36.
Same read-out and setting: next, CGACCTAGGTCATCCAGGACAGTGAATACATTGA: 2.45.
Still for that read-out and setting: next, TAGCCTAGGTCATGCGGGCCACTATAGTGTCGGC: 1.69; ACTAGCAGGCCCAGTTTGGGTCACTCAAACAAAG: 0.133; TAGCCTAGGTCATTCAGGTGCCAGTATAGAAAGC: 2.17.
Sequence ATCCCTAGGTAAAGATAGTTCAGTGAATGCAAAT showed a PBM binding z-score of 1.12.
For CAAACTAGGGCACCGGAAGGTCAAAGTCCGCATG, the PBM binding z-score was 4.06.
In the case of CCCCGGAGGACAACAGGAGGTCAGAGCTGCCAGA, the PBM binding z-score turned out to be 2.19.
With CAAACTAGGTCAAGAGGGCAAAGTCCGCTTCCCG, the PBM binding z-score worked out at 2.98.
Still for that read-out and setting: next, ATCCAAAGGTCGACGAGGTGAGTATACACCGTTT: 3.05; TATACAGGGTCAAACGCCAGAGTACGAATGTCGA: 4.49.
On the same count and under the same terms, next, ACTAGCAGGCCAAGTCTGGGTCACTCAAACAAAG: 0.664; GCAGACAGGTGAAACGCAGGTGACTCAGGGTGGC: 0.074; ATCTGTAGGTAACCAAGTTCAGTGAATGCCGAAC: 2.03.
On the same count and under the same terms, next, CTTACTGGGCCATTCAGAGGTCATTGATCATATG: 4.88; ATACCAAGGTGATCGTGAGGTCGTTCATACTAAC: 3.23.
In the case of TAGCCTAGGTCATTCAGTGGCCAGTATAGAAAGC, the PBM binding z-score was found to be 1.66.
Still for that read-out and setting: then AGTCAAAGTTCCCTAGGTAACGTAAGATTCAGCT, with 0.00195.
Same read-out and setting: next, TCTTGTAGATCAAGCAGGTGAAGAAAGCCTGAGT: 0.043.
Same read-out and setting: then CCTAGTTGGTCAAAGTCACACACGCTATAGGTAC, with 0.0775; and CCTAGTTGGTCGAGGTCACACACGCTATAGGTAC, with 5.08; and GATACAGGGTCAAGGCCAGAGTTCGCGTATTGAT, with 5.07.
The sequence CCAACTAGGTCAAGGACAGTGAATCTCCGCACGC came in with a PBM binding z-score of 1.23.
The same measure, in the same setting: next, TCTTGTAGATCAGCATGTTAAGAAAGCTGGCCAA: 0.127.
Still for that read-out and setting: next, ACTTACGGGTCAACGAGGTTATAGCGCGCGTATA: 5.22; CGTCCAAGGTCAAAGATCAGTGAAGAGATGACGG: 4.59.
Same read-out and setting: then CCTTACGGGTCGAGGTTATAGCACGGGTGGTACG, with 1.11.
GCTGACAGGTGAAACGCAGGTAACTCAGGGTGGC: the PBM binding z-score is -0.223.
Same read-out and setting: then CCTACTGGTCCACGAAAGGTCATTGATTCAGTGA, with 5.53; and CCAACTGGGGCAAGGTTACCATAACGCACAGCCA, with 0.378; and GCTGCTAGGTCAGGTTGGTCACCTAACGGGTACG, with 0.48.
Same read-out and setting: next, CCGACTGGGGCAAAGGGTACCATACTCAGTACGA: -0.113.
As to ATCTCTAGGTAAGACTAAGTTCAGTGAAGAACGC, the PBM binding z-score amounted to 1.83.
TCTATTAGTTTATTAGGGCAACCGAAACAGCGGA yielded a PBM binding z-score of 1.07.
Still for that read-out and setting: next, CCTTACGGGCCACTCCAGGTTATAGCATCGGAGT: 0.0123.
Same read-out and setting: next, TCTTGTAGATCAAGCACGTTAAGAAAGCCTGAGT: 0.445.

Source of the values: the supplement of paper PMC6555819.
